BoNT-F LC inh = BoNT F light chain protease inhibition | Multiplex microsphere protease cleavage assay, flow cytometry | inhibition, % at 10 µM | hit rate 0.22% among 360,000 | AID 588497; in the data active = inhibition above about 35%, passing the limit was not always enough; inconclusive = no clear call, values can overlap the other calls
BoNT-A LC inh2 = BoNT A light chain protease inhibition | multiplex microsphere protease substrate cleavage, flow cytometry | inhibition, % at 10 µM | hit rate 0.17% among 360,000
Autofluor counter = counter-screen for toxin protease inhibitors: compound fluorescence | compound autofluorescence counterscreen, microsphere flow cytometry; hits give high values | fluorescence intensity (concentration not given with the values) | hit rate 3.1% among 360,000; in the data active = fluorescence intensity above about 16000; inconclusive = no clear call, values can overlap the other calls
Vc quorum ag = induces V. cholerae light production without autoinducers; V. cholerae BH1578 lux reporter, luminescence, 6 h; activation, % at 18.7 µM; hit rate 0.16% among 350,000; in the data active = activation mostly above about 9.7%, no sharp cut-off; inconclusive = no clear call, values can overlap the other calls; inactive = mostly below about 3.7%
Anthrax LF prot = blocks Bacillus anthracis lethal factor protease; P15917; inhibition, % at 10 µM; multiplex microsphere protease cleavage assay, LF; hit rate 0.12% among 360,000
Each line names hits and unclear results; the compound was inactive in the other large screens. Rows were chosen to be rich in hits. Some 3.5% of all compounds tested hit in one or more screens of this group. Cut-off read from the data, not from the text of the source, unless noted: active = inhibition above about 30%; inconclusive = no clear call, values can overlap the other calls; inactive = below that.

O=C(COC(=O)/C=C/c1ccco1)NCc1ccccc1	none
Cc1[nH]nc2c1C1(CCOCC1)C(C#N)=C(N)O2	none
O=c1[nH][nH]c2nc(C(F)(F)F)cc(C(F)(F)F)c12	BoNT-A LC inh2 inconclusive, Autofluor counter 22696
CCc1cc(-c2n[nH]c(=S)n2-c2cccc(C)c2)cs1	Autofluor counter 18843
COC(=O)c1ccccc1OS(=O)(=O)N(C)C	none
C=CCn1c(=N)c(C(=O)NCCCOC)cc2c(=O)n3cccc(C)c3nc21	none
CC1(C)CC(=O)C2=C(C1)N(c1ccc(F)cc1)C(=O)C2(O)C(F)(F)F (configuration not stated)	Autofluor counter 22420
C=CCn1c(O)c(CN2CCN(Cc3ccccc3)CC2)c(C)c(C#N)c1=O	Autofluor counter inconclusive, Vc quorum ag 17
O=C(CCCCC(=O)NN=Cc1ccc(Cl)cc1)NN=Cc1ccc(Cl)cc1	none
Cc1ccc(/C(O)=C2/C(=O)C(=O)N(c3ccccn3)C2c2cccc([N+](=O)[O-])c2)cc1 (configuration not stated)	none
CCOCCCNC(=O)c1c(C)[nH]c(C(=O)OCC)c1C	Autofluor counter 16166
Cc1ccc2c(c1)c1c(n2C)C(C(N)=O)CCC1 (configuration not stated)	Autofluor counter 22355
COc1ccc(-c2cn(CCO)c(-c3ccncc3)n2)cc1	none
CN(C(=O)N1CCN(S(=O)(=O)c2ccccc2)CC1)c1ccccc1	none
Cc1ccc(CNC(=O)C2CCC(=O)N2CCc2ccccc2)cc1 (configuration not stated)	Autofluor counter 20485
CC(C)NC(=O)COc1ncnc2sccc12	Autofluor counter 18786
COc1cc(OC)c(C2C(C(=O)Nc3ccc(C)cc3C)=C(C)Nc3ncnn32)cc1OC (configuration not stated)	Autofluor counter 23198
Cc1cccc(NC(=O)CSCC(=O)NNC(=O)c2ccoc2C)c1	none (no result: BoNT-F LC inh, BoNT-A LC inh2, Autofluor counter, Anthrax LF prot)
COc1cc(C)c(CN2CCN(c3ccccc3)CC2)cc1C	Autofluor counter 17583
COc1ccc(C(C(=O)NCCC(C)C)N(CCO)C(=O)c2snc(C(N)=O)c2N)cc1 (configuration not stated)	none
O=[N+]([O-])c1c(NCCO)cc(N2CCCCCC2)c2nonc12	BoNT-F LC inh inconclusive, Anthrax LF prot 100
Cc1nnc(N(C)C(=O)c2ccc3c(c2)OCO3)s1	none
FC(F)(F)c1cc(C(F)(F)F)n2nc(-c3sccc3-n3cccc3)cc2n1	Autofluor counter 22337
O=C(O)c1cc(-c2ccccn2)n[nH]1	Autofluor counter 22786
CCOC(=O)c1ccc(Nc2c(CC)c(C)nc3ncnn23)cc1	Autofluor counter 17060
CC(C)(C)NC(=O)CSc1nsc(SCC(=O)NC(C)(C)C)c1C#N	Autofluor counter 17119
O=C(c1ccncc1)N(Cc1cc2ccccc2[nH]c1=O)C1CCCCC1	Autofluor counter 20954
COc1ccc(COc2ccsc2C(=O)Nc2ccc(Cl)cc2)cc1	Autofluor counter 19044
COc1ccc(N(CC(=O)Nc2ccccc2C(=O)NCCc2ccccc2)S(C)(=O)=O)cc1OC	Autofluor counter 21907
O=c1[nH]c(=S)[nH]c2c1C(c1ccc(Cl)cc1)OC(C1CCCCC1)C2 (configuration not stated)	none (no result: Vc quorum ag)
Cc1ccc(NC(=O)CSc2nnc(Cc3csc(C)n3)o2)c(C)c1	Autofluor counter inconclusive
COc1ccc(-n2nc(N)c3c(=O)oc(N(C)C)nc32)cc1	Autofluor counter 16554
CN(CCc1ccccc1)C(=O)c1ccc(NC(=O)Cc2ccc(NC(=O)C3CCCN(S(=O)(=O)c4cccc([N+](=O)[O-])c4)C3)cc2)cc1 (configuration not stated)	none
O=C(Nc1ccncc1Cl)c1ccncc1	none
CCOC(=O)C1=C(N)Oc2cc(O)ccc2C1c1cccc([N+](=O)[O-])c1 (configuration not stated)	none
CCOC(=O)c1cnn(C)c1NC(=O)c1ccc(Cl)cc1Cl	none
c1ccc2c(NCCc3c[nH]c4ccccc34)c3ccccc3nc2c1	none
COCCNC(=O)CSc1nnc(-c2ccccc2F)n1Cc1ccccc1	none
COc1cccc(/C=N/n2c(CO)nc3ccccc32)c1OC	BoNT-A LC inh2 inconclusive, Autofluor counter 21345
O=C(c1cccc(C(F)(F)F)c1)N1CCC(O)(CS(=O)(=O)Cc2ccccc2Cl)CC1	BoNT-A LC inh2 inconclusive, Autofluor counter 20377
COc1ccccc1NC(=O)Nc1nnc(CC(=O)Nc2ccccc2C)s1	none
Cc1c(C(=O)N2CCN(S(=O)(=O)c3ccccc3)CC2)oc2ccc(Br)cc12	none
CN(C(=O)COc1ccccc1)C1CCS(=O)(=O)C1 (configuration not stated)	none
NC(=O)/C(=C\c1cccnc1)NC(=O)c1ccccc1	none
O=C(N/N=C/c1c(O)ccc2ccccc12)c1ccc(CO)nc1	BoNT-F LC inh 40
CC1(C(=O)NC23CC4CC(CC(C4)C2)C3)CC1(Cl)Cl (configuration not stated)	none
CCc1ccc(-c2cc(C(=O)N3N=C(C(F)F)CC3(O)C(F)F)c3ccccc3n2)cc1 (configuration not stated)	none
CCn1c(=O)c(C(=O)CN2CCCc3ccccc32)c(N)n(Cc2ccccc2)c1=O	BoNT-A LC inh2 inconclusive, Autofluor counter 32189
O=[N+]([O-])c1ccc(-n2cnc3ccccc32)c([N+](=O)[O-])c1	none
Cc1cccn2c(=O)nc(SCC(=O)c3ccc(Cl)cc3)nc12	Vc quorum ag 89
CC(=O)Nc1c(-c2ccccc2)c2cc(Br)ccc2[nH]c1=O	none
CCOC(=O)Cn1nc(-c2ccccc2)ccc1=O	Autofluor counter 23084
Cc1cccc(C(=O)NCC(=O)NCC(c2cccs2)N2CCOCC2)c1 (configuration not stated)	Autofluor counter inconclusive
Nc1nc(=O)n(C2CC(O)C(CO)O2)cc1F (configuration not stated)	none
CCC(C)(O)c1[nH]c2ccc(C(=O)OC)cc2c1C (configuration not stated)	none
Cc1ccc(/C=N/NC(=O)c2cc(-c3ccncc3)nc3ccccc23)o1	none
COc1ccc(C(=O)C2CCCN(Cc3cccn3-c3ccc(Cl)cn3)C2)c(OC)c1 (configuration not stated)	none
Cc1ccccc1C(=O)NNC(=O)CCC(=O)Nc1cccc(Cl)c1C	none
Cc1c(Cl)cccc1NC(=O)Cn1cccc1	Autofluor counter 23242
CC(C)c1ccc(CC(=O)N2CCC2(C)C(=O)NCCC#N)cc1 (configuration not stated)	none
O=C(NCc1ccccc1Cl)c1ccc(Cn2cc(C(F)(F)F)ccc2=O)cc1	Autofluor counter 17060
CCc1nnc(NC(=O)Nc2ccccc2OC)s1	BoNT-A LC inh2 inconclusive, Autofluor counter 22103
CCCCCCCC(=O)NNC(=O)c1ccc([N+](=O)[O-])cc1	Autofluor counter 24645
COc1ccc(CCNC(=O)c2ccc(CS(=O)(=O)c3ccc(Cl)cc3)o2)cc1OC	Autofluor counter 17952
Cc1cc(C)c(NC(=S)N(C)C)c(C)c1	none
CCCn1c(N)c(C(=O)CN(C)CC(=O)Nc2c(Cl)cccc2Cl)c(=O)[nH]c1=O	none
